Here are results for 20 compounds from ChEMBL document CHEMBL5606460, “ASAP - DENV-2 NS2B-NS3 protease fluorescence single point” (2024).

Among all 2,000 compounds or so, about 110 (5.5%) showed an effect of 50% or more. This is one part of a sample in which strong results are shown more often than they occur.

The assay deals with Genome polyprotein (dengue virus type 2) (UniProt P29990).
The mark [1] stands for this setting: Thailand/16681/1984, Concentration 25.0 uM, Number of replicates 1.0.

As a reminder, the inhibition is the relative decrease from the control value, in per cent. Regarding `CCc1ccc(CN(CC(C)C)C(=O)C2CCN(c3ccc(C=O)cc3)CC2)cc1`, the inhibition under setting [1] was found to be 13.3%.
For `O=Cc1ccc(N2CCC(C(=O)Nc3ccccc3Sc3ccccc3)CC2)cc1`, under setting [1], the inhibition is 12.1%.
Take `CNC(=O)[C@H]1CCCN1S(=O)(=O)c1ccc(Oc2ccccc2Cl)cc1`: the inhibition is -4.62% (Thailand/16681/1984, Concentration 49.5 uM, Number of replicates 2.0, Standard deviation 0.43290983719310167 %); -4.38% (Thailand/16681/1984, Concentration 99.01 uM, Number of replicates 2.0, Standard deviation 1.120416310773355 %); -3.59% (Thailand/16681/1984, Concentration 198.0 uM, Number of replicates 2.0, Standard deviation 0.24124704358981106 %).
For the compound `CNC(=O)c1cc(Cl)ccc1NS(=O)(=O)c1cccc(Oc2ccccc2)c1`, the inhibition reads like this: (Thailand/16681/1984, Concentration 49.5 uM, Number of replicates 2.0, Standard deviation 1.273206391645472 %) 8.45%; (Thailand/16681/1984, Concentration 99.01 uM, Number of replicates 2.0, Standard deviation 0.33776821571418564 %) 23.8%; (Thailand/16681/1984, Concentration 198.0 uM, Number of replicates 2.0, Standard deviation 0.06600533651594093 %) 89.9%.
Consider `CNC(=O)c1ccccc1NS(=O)(=O)c1ccc(Oc2ccccc2Cl)cc1`, for which the inhibition is 0.494% (Thailand/16681/1984, Concentration 49.5 uM, Number of replicates 2.0, Standard deviation 0.8338499147497574 %); -2.05% (Thailand/16681/1984, Concentration 99.01 uM, Number of replicates 2.0, Standard deviation 3.066215993073902 %); -6.31% (Thailand/16681/1984, Concentration 198.0 uM, Number of replicates 2.0, Standard deviation 2.7475277663160753 %).
`NC(=O)c1ccccc1NS(=O)(=O)c1ccc(Oc2ccccc2Cl)cc1`: the inhibition (Thailand/16681/1984, Concentration 49.5 uM, Number of replicates 2.0, Standard deviation 0.6673279112123895 %) was found to be 5.67%; the inhibition (Thailand/16681/1984, Concentration 99.01 uM, Number of replicates 2.0, Standard deviation 2.0636931261780913 %) was 38.8%; the inhibition (Thailand/16681/1984, Concentration 198.0 uM, Number of replicates 2.0, Standard deviation 0.3870011295715193 %) was determined as 81.3%.
Take `O=S(=O)(Nc1ccccc1)c1ccc(Oc2ccccc2Cl)cc1`: the inhibition (Thailand/16681/1984, Concentration 49.5 uM, Number of replicates 2.0, Standard deviation 1.8105423163556815 %) came to 1.05%; the inhibition (Thailand/16681/1984, Concentration 99.01 uM, Number of replicates 2.0, Standard deviation 1.556829309720985 %) turned out to be 2.93%; the inhibition (Thailand/16681/1984, Concentration 198.0 uM, Number of replicates 2.0, Standard deviation 1.335088080503107 %) amounted to 5.83%.
Turning to `COC1CN(C(=O)c2cc(Cl)ccc2NS(=O)(=O)c2ccc(Oc3ccccc3Cl)cc2)C1`, the inhibition reads like this: (Thailand/16681/1984, Concentration 49.5 uM, Number of replicates 2.0, Standard deviation 0.43340110085934463 %) 13.9%; (Thailand/16681/1984, Concentration 99.01 uM, Number of replicates 2.0, Standard deviation 0.8668022017186893 %) 27.6%; (Thailand/16681/1984, Concentration 198.0 uM, Number of replicates 2.0, Standard deviation 1.1631532151634014 %) 43.9%.
On to `O=C(c1cc(Cl)ccc1NS(=O)(=O)c1ccc(Oc2ccccc2Cl)cc1)N1CCC[C@H](O)C1`, for which the inhibition reads like this: (Thailand/16681/1984, Concentration 49.5 uM, Number of replicates 2.0, Standard deviation 1.2236693461292836 %) 22.2%; (Thailand/16681/1984, Concentration 99.01 uM, Number of replicates 2.0, Standard deviation 0.043163767671764885 %) 86.9%; (Thailand/16681/1984, Concentration 198.0 uM, Number of replicates 2.0, Standard deviation 0.0596286869236367 %) 96.8%.
With `CNC(=O)c1cc(Cl)ccc1NS(=O)(=O)c1cccc(S(N)(=O)=O)c1`, the inhibition (Thailand/16681/1984, Concentration 49.5 uM, Number of replicates 2.0, Standard deviation 0.4003966624337367 %) was found to be 1.73%; the inhibition (Thailand/16681/1984, Concentration 99.01 uM, Number of replicates 2.0, Standard deviation 1.0615056375609497 %) stood at 3.26%; the inhibition (Thailand/16681/1984, Concentration 198.0 uM, Number of replicates 2.0, Standard deviation 0.04640199433655389 %) turned out to be 5.28%.
For `O=C(c1cc(Cl)ccc1NS(=O)(=O)c1ccc(Oc2ccccc2Cl)cc1)N1CCCC1`, the inhibition by setting is: (Thailand/16681/1984, Concentration 49.5 uM, Number of replicates 2.0, Standard deviation 0.3065647121254482 %) 37.4%; (Thailand/16681/1984, Concentration 99.01 uM, Number of replicates 2.0, Standard deviation 0.3046576515240273 %) 55.4%; (Thailand/16681/1984, Concentration 198.0 uM, Number of replicates 2.0, Standard deviation 0.40716687929743567 %) 69%.
As for `CNC(=O)c1cc(Cl)ccc1NS(=O)(=O)c1ccc(F)c(C(=O)N2CCCC2)c1`, the inhibition by setting is: (Thailand/16681/1984, Concentration 49.5 uM, Number of replicates 2.0, Standard deviation 0.7714528805703116 %) -4.6%; (Thailand/16681/1984, Concentration 99.01 uM, Number of replicates 2.0, Standard deviation 1.6986403894371052 %) -2.1%; (Thailand/16681/1984, Concentration 198.0 uM, Number of replicates 2.0, Standard deviation 1.4542094148600992 %) 1.16%.
With `CCc1cccc(S(=O)(=O)Nc2ccc(Cl)cc2C(=O)NC)c1`, the inhibition came out at 0.409% (Thailand/16681/1984, Concentration 49.5 uM, Number of replicates 2.0, Standard deviation 0.31892086155653854 %); 0.666% (Thailand/16681/1984, Concentration 99.01 uM, Number of replicates 2.0, Standard deviation 0.4824817381530084 %); 1.73% (Thailand/16681/1984, Concentration 198.0 uM, Number of replicates 2.0, Standard deviation 0.7239504320191382 %).
Regarding `Cc1nc(C2CCN(C(=O)c3ccn([C@H]4CCCNC4)n3)CC2)n[nH]1`, the inhibition runs as follows: (Thailand/16681/1984, Concentration 49.5 uM, Number of replicates 2.0, Standard deviation 0.8219326667939915 %) -4.42%; (Thailand/16681/1984, Concentration 99.01 uM, Number of replicates 2.0, Standard deviation 0.15240671313806178 %) -3.84%; (Thailand/16681/1984, Concentration 198.0 uM, Number of replicates 2.0, Standard deviation 2.223365450237249 %) -4.59%.
For `O=Cc1ccc(N2CCC(C(=O)NCCc3cccc(Br)c3)CC2)cc1`, the inhibition under setting [1] is 11.8%.
On the same count and under the same terms, to `O=Cc1ccc(N2CCC(C(=O)N3CC4C[C@H]5CC3C[C@H](C4)C5)CC2)cc1` belongs 14.5%; to `O=Cc1ccc(N2CCC(C(=O)Nc3ccccc3OCC(F)(F)F)CC2)cc1`, 13.4%.
Consider `Cn1cc(CNC(=O)c2ccccc2[C@@H]2CCCCN2)cn1`, for which the inhibition is, setting by setting: (Thailand/16681/1984, Concentration 49.5 uM, Number of replicates 2.0, Standard deviation 1.3250088302691205 %) -2.36%; (Thailand/16681/1984, Concentration 99.01 uM, Number of replicates 2.0, Standard deviation 0.6184423716804828 %) -1.37%; (Thailand/16681/1984, Concentration 198.0 uM, Number of replicates 2.0, Standard deviation 0.12536703369097324 %) -0.243%.
With `Cc1cn(-c2cc(NC(=O)C3CCN(c4ccc(C=O)cc4)CC3)cc(C(F)(F)F)c2)cn1`, under setting [1], the inhibition is 12.1%.
Still for that read-out and setting: to `O=Cc1ccc(N2CCC(C(=O)N3CCC(c4nc5ccccc5s4)CC3)CC2)cc1` belongs 14.3%.
